The text below walks through data of PubChem BioAssay.

Test [1] in a line: binders of probe aFSTL3 on microarray, primary screen, stem cell growth factor project, biochemical, small-molecule microarray, fluorescence 635/667 (AID 1064).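 Also: measures binding of the biotinylated anti-FSTL3 antibody to printed compounds.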 As to conditions: higher = more signal.
The nature of test [2]: binders from COS7 lysate, DM2A8 probe, primary screen, torsin A project, cell lysate, small-molecule microarray, fluorescence 635/667 (AID 1065). As to conditions: higher = more signal, COS7 lysate expressing mutant human TOR1A.
Test [3] can be described thus: binders of probe aFGF2 on microarray, primary screen, stem cell growth factor project, biochemical, small-molecule microarray, fluorescence 635/667 (AID 1067).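 Also: measures binding of biotinylated aFGF2 protein to printed compounds on slides; z-score merges feature fluorescence and signal-to-noise across triplicate slides.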 As to conditions: higher = more signal.
The nature of test [4]: binders of probe aFGF10 on microarray, primary screen, stem cell growth factor project, biochemical, small-molecule microarray, fluorescence 635/667 (AID 1071).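 Also: score merges 667 nm spot intensity and signal to noise from triplicate slides.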 As to conditions: higher = more signal.
Test [5] concerns the target Neurogenic locus notch homolog protein 2 (Homo sapiens) (UniProt Q04721). In words: Notch2 binders on small-molecule microarrays, primary screen, biochemical, small-molecule microarray, 635 nm fluorescence, stem cell growth factors (AID 1073). Conditions: Notch2 binding, higher = more signal.
Test [6] has as its target Pro-neuregulin-1, membrane-bound isoform (Homo sapiens) (UniProt Q02297). As to the kind of experiment: NRG1 binders on small-molecule microarrays, primary screen, psychiatric disease protein project, biochemical, small-molecule microarray, fluorescence 635/667 (AID 1075).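 Also: score combines 667 nm spot fluorescence with signal to noise.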 As to conditions: NRG1 binding, 635 nm fluorescence, higher = more signal.
The test system of test [7] is Neuregulin-1 EGF-like domain. As to the kind of experiment: binders of neuregulin-1 EGF-like domain, primary screen, biochemical, small-molecule microarray, 635 nm fluorescence (AID 1081).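 Also: binding of the protein to compounds printed on small-molecule microarray slides.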 As to conditions: small-molecule microarray binding, higher = more signal.
Test [8] in a line: FRG1 promoter luciferase signal modulators, primary screen, FRG1 inhibition for FSHD, cell-based, C2C12 myotubes, firefly/Renilla luciferase, luminescence (AID 1084). As to conditions: higher = more signal, called active from +8 up or from −8 down.
Test [9] can be described thus: binders of probe aFST on microarray, primary screen, stem cell growth factor project, biochemical, small-molecule microarray, fluorescence 635/667 (AID 1086).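 Also: score merges 667 nm fluorescence with signal-to-noise of each printed compound spot.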 As to conditions: higher = more signal.
A short description of test [10]: binders of probe aHhip on microarray, primary screen, stem cell growth factor project, biochemical, small-molecule microarray, fluorescence 635/667 (AID 1087).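 Also: score merges spot fluorescence at 667nm with spot signal to noise ratio.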 Conditions: higher = more signal.

Molecules are shown by their SMILES. Calls of active or inactive are those of the source.

Pro-neuregulin-1, membrane-bound isoform (Homo sapiens), sequence (Q02297 whole entry, looked up, the tested form may be a part, canonical isoform): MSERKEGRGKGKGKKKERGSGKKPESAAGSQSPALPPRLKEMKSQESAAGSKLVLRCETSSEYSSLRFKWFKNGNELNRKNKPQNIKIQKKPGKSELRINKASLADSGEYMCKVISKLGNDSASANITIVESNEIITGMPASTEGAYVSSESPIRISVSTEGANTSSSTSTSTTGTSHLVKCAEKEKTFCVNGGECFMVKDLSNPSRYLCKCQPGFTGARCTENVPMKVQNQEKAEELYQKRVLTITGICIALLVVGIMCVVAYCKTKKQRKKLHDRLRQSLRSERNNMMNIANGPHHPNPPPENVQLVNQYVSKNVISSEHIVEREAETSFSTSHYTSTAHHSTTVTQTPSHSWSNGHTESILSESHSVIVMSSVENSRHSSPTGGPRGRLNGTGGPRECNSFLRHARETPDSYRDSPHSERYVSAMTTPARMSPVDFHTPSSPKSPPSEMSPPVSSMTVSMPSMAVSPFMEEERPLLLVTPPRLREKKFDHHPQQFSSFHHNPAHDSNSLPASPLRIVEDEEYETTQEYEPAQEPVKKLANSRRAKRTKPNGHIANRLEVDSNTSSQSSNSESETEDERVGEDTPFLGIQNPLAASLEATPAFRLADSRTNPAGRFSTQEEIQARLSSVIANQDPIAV
Neurogenic locus notch homolog protein 2 (Homo sapiens), sequence (Q04721 whole entry, looked up, canonical isoform): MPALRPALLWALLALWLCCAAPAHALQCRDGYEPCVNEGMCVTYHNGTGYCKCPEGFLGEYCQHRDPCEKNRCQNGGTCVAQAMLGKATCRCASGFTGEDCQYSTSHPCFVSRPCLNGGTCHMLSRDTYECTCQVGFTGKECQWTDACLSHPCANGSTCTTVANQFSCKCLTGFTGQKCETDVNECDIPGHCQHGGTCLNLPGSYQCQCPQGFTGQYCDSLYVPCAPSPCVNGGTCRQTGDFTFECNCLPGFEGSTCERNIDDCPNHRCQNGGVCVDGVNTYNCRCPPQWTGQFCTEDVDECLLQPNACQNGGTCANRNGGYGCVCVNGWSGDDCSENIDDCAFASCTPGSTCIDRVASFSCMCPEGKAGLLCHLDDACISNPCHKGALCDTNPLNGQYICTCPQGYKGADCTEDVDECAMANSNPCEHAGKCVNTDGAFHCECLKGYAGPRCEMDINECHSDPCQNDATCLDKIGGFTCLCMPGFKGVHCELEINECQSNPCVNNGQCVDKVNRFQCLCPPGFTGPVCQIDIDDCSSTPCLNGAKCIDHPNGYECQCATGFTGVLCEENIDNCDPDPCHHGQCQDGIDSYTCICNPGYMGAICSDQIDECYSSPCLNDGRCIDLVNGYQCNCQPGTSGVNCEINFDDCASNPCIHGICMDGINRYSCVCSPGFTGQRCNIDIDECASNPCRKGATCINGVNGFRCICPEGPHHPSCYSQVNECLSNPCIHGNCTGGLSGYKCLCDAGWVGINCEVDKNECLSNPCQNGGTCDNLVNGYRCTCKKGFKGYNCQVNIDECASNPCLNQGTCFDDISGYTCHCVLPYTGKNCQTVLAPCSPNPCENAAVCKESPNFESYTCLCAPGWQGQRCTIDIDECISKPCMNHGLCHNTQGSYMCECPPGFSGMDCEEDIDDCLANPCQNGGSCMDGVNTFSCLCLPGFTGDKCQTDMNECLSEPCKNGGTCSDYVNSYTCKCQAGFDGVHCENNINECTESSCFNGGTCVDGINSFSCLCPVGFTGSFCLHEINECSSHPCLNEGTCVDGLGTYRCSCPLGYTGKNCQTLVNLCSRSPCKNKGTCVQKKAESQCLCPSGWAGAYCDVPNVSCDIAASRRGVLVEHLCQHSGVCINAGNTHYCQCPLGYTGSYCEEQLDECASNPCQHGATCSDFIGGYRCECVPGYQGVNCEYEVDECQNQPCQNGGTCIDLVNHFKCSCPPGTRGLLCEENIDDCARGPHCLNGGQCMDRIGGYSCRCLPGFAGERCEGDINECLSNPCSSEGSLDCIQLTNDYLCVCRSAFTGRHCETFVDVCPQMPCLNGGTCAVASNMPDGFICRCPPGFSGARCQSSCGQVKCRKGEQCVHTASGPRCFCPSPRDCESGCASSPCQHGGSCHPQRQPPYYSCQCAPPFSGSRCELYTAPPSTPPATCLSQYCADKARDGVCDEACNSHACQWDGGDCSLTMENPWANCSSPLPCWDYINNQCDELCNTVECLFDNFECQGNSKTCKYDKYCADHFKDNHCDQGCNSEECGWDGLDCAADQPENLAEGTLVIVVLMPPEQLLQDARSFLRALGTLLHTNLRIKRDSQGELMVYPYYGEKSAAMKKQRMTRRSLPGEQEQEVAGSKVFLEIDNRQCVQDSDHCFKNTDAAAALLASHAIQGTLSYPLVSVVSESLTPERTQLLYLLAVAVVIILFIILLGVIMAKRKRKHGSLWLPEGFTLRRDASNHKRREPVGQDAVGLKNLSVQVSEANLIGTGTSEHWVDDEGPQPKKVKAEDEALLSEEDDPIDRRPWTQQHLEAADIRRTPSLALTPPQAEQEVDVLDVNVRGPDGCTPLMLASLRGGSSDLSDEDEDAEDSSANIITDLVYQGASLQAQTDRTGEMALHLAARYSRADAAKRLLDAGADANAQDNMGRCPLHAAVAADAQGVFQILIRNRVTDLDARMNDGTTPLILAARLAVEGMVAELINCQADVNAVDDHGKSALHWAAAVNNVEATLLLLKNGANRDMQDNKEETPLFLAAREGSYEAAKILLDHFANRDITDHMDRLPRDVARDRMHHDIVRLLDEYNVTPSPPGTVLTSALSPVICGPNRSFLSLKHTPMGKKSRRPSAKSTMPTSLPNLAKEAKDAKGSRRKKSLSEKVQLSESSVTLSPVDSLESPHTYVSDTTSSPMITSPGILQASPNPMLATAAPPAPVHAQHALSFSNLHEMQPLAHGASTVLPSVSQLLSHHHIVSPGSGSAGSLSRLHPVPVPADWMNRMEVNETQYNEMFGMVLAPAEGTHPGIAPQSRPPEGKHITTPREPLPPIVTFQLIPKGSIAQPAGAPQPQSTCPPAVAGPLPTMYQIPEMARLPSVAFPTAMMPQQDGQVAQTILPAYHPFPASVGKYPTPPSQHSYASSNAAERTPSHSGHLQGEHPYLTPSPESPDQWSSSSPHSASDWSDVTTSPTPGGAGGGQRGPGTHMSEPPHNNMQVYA

With `COc1ccc(COC(=O)NN=C2C[C@@H](O)[C@@H](O)[C@@H]3[C@@H]4C(=O)N(Cc5ccc6c(c5)OCO6)C(=O)[C@@H]4CC[C@@H]23)cc1`, the composite z-score in test [1] is 1.58; in test [2], 0.43; in test [3] it was 0.0203; in [4] it was -0.0669; in test [5], -0.732; in test [6], -0.424. Further, the composite z-score in test [7] was 0.146; in test [9], 1.18; in test [10] it was 0.0722. In addition, the z-score in [8] was -0.918 (inactive).

Turning to `C=CCNC(=O)[C@H]1[C@@H]2C(=O)O[C@@H](c3ccccc3)[C@@H](c3ccccc3)N2[C@@H](c2ccc(O)cc2)[C@]12C(=O)N(C(=O)OCCOC)c1ccc(C#CC3=CCCCC3)cc12`, the composite z-score in test [1] turned out to be 0.484; in [2] it was 1.24; in [3], 0.008; in test [4] it was 0.72; in test [5], 1.05; in [6], 2.03. Besides, the composite z-score in test [7] amounted to 1.06; in [9], 2.01; in test [10], 1.75. Moreover, the z-score in test [8] was -0.829 (inactive).

On to `COCCCNC(=O)[C@]1(Cc2ccccc2)N=C(c2ccc(OCCCO)cc2)O[C@@H]1c1ccccc1`, for which the composite z-score in test [1] was 0.206; in test [2], -0.0225; in [3] it was -0.01; in [4], 0.791; in [5], 0.967; in [6], 1.54. The composite z-score in test [7] was 1.04; in test [9], 0.584; in [10], -0.0645. The z-score in test [8] was -1.33 (inactive).

`CC(C)(C)OC(=O)CC[C@]1(C(=O)NCc2ccccc2)N=C(c2ccc(OCCCO)cc2)O[C@H]1c1ccccc1`: the composite z-score in test [1] was 0.0895; in test [2] it was 0.8; in [3] it was -0.0036; in test [4], 1; in [5], 0.979; in test [6], 1.94. Besides, the values for the composite z-score in [7], in test [9] and in test [10] were 1.23, 1.04 and -0.0645, respectively. For the same molecule, in [8], the z-score is -2.08 (inactive).

Regarding `O=C1C[C@]2(c3ccc([N+](=O)[O-])cc3)C(=O)N(CCN3CCOCC3)c3cc(CO)ccc3[C@H]2N1CC12CC3CC(CC(C3)C1)C2`, the composite z-score in test [1] is -0.0111; in test [2], -0.624; in [3], -0.103; in test [4], -0.164; in [5], -0.35; in [6] it was 1.38. For the same molecule, the composite z-score in test [7] is -0.273; in test [9] it was 0.337; in test [10], 0.312. Further, in [8], the z-score is 0.103 (inactive).

As for `CCOC(=O)C[C@H]1[C@H](OC(=O)c2cc3ccccc3oc2=O)[C@@H](NC(=O)c2ccc3ccccc3n2)c2cc(OCCCO)ccc2N1C(=O)c1ccccc1`, the composite z-score was -0.189 in [1]; 0.459 in test [2]; -0.0455 in test [3]; 0.706 in test [4]; 0.302 in test [5]; 0.0269 in [6]. The figures for the composite z-score in [7], in test [9] and in test [10] were 0.736, 0.353 and -0.383, respectively. For the same molecule, in test [8], the z-score is 0.331 (inactive).

In the case of `CC(CCC(=O)OC[C@H]1O[C@H](C#Cc2ccccc2)C=C[C@@H]1Oc1ccc(C)cc1)=NOC[C@@H](O)COCc1ccco1`, the composite z-score in test [1] was 0.348; in [2] it was -2.21; in test [3], 0.0388; in [4] it was -3.02; in test [5], -2.5; in [6], -0.837. The composite z-score in test [7] is -0.295; in test [9], -1.94; in test [10] it was -0.389. In test [8], the z-score was -0.948 (inactive).

In the case of `CCOC(=O)CCN1C(=O)[C@H]2[C@H]3[C@H](O)[C@H](O)CC(=NNC(=O)OCc4ccc(OC)cc4)[C@@H]3CC[C@H]2C1=O`, the composite z-score is -0.468 in test [1]; 0.336 in test [2]; -0.15 in test [3]; 0.0569 in [4]; 0.0846 in [5]; 0.863 in [6]. Further, the composite z-score turned out to be 0.574 in test [7], 0.15 in test [9] and 0.251 in [10]. Further, the z-score in test [8] was 0.455 (inactive).

Regarding `CCOC(=O)CCN1C(=O)[C@H]2[C@H]3[C@H](O)[C@H](O)CC(=NOC[C@@H](O)COCc4ccco4)[C@@H]3CC[C@H]2C1=O`, the composite z-score in [1] is 0.545; in [2], 0.457; in test [3], 0.0166; in test [4], 0.484; in test [5], -0.328; in test [6], -0.21. Further, the values for the composite z-score in test [7], in test [9] and in [10] were 0.486, 0.356 and -0.134, respectively. Moreover, the z-score in test [8] is -0.124 (inactive).

On to `C=C(CCCC)C(=O)CC[C@@H](OC(C)=O)c1cccc(OCCO)c1`, for which the composite z-score was -0.168 in test [1]; -0.371 in [2]; -0.152 in test [3]; -0.565 in [4]; -0.46 in test [5]; 0.25 in [6]. In addition, the composite z-score is 1.36 in test [7], -0.507 in test [9] and -0.0994 in [10]. In test [8], the z-score was -3.56 (inactive).

For the molecule `COC(=O)[C@@H]1CCCN1C(=O)[C@@H](C)CO`, the composite z-score is -0.527 in test [1]; 0.431 in test [2]; -0.137 in test [3]; 0.467 in test [4]; 0.693 in test [5]; 0.346 in [6]. The composite z-score was found to be 1.03 in test [7], 0.162 in [9] and 0.154 in [10]. Moreover, the z-score in [8] was 1.66 (inactive).

Turning to `O[C@@H](Cc1ccccc1)[C@H]1C2C=CCCC(c3ccccc3)=C2CN1Cc1cccc(Cl)c1` (stereo not given in full), the composite z-score in test [1] is -0.39; in test [2], 0.507; in [3] it was -0.015; in test [4] it was 0.271; in test [5], 0.799; in [6] it was 1.08. Also, the figures for the composite z-score in test [7], in [9] and in test [10] were 1.07, 0.26 and -0.0047, respectively. Further, the z-score in test [8] is -2.31 (inactive).

In the case of `CC(C)=NOCc1ccc(-c2cc(-c3ccccc3)no2)cc1`, the composite z-score is -0.474 in [1]; -0.191 in [2]; -0.0788 in test [3]; 0.241 in test [4]; 0.29 in [5]; -0.225 in [6]. For the same molecule, the composite z-score in [7] is 0.123; in [9] it was 0.0003; in [10] it was -0.0296. For the same molecule, in [8], the z-score is -0.172 (inactive).

For `CCCNC(=O)OC[C@H]1O[C@H](CCON=C[C@@H](OC)[C@H](C)C=CCC(=O)OC)C=C[C@@H]1Oc1ccc(OC)cc1`, the composite z-score in [1] was -0.479; in [2], 0.698; in [3], -0.136; in test [4] it was -0.192; in test [5], -0.0065; in test [6] it was -0.23. Besides, the composite z-score was 0.614 in test [7], -0.0617 in test [9] and -0.0672 in test [10]. Besides, in [8], the z-score was 1.16 (inactive).
